Assay outcomes: PubChem BioAssay, National Center for Advancing Translational Sciences (NCATS)
This is one part of a sample in which hits are shown more often than they occur.
Pf Dd2 inh = Plasmodium falciparum Dd2 growth inhibition. P. falciparum Dd2 growth, SYBR Green, 72 h. 120,000 tested, 4.3% active. AID 1347417. Potency, µM (doses to about 28.9 µM), usual class: inhibitors; active = well fitted inhibition curve with a large enough effect; also: nearly all actives have a fitted effect of over 65% in size
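Readout: SYBR Green fluorescence, 485 nm excitation, 535 nm emission, after ~16 h lysis at 37C. Before that, Dd2-infected red cells (2.5% hematocrit) grew 72 h with compound, 29 uM top final concentration.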
Numbers stand for hits; . = inactive.

SMILES | Pf Dd2 inh
Cc1cc(C)cc(-n2c(SCC(=O)N3CCCC3)nc3c([nH]c4ccccc43)c2=O)c1 | .
Cc1cc(C(=O)NCC(=O)N2CCCCCCNC(=O)CC2c2ccccc2)n(C)n1 (configuration not stated) | .
COc1cccc(CN2CCCC(Cc3ncc(C)n3Cc3ccccc3)C2)c1 (configuration not stated) | .
Cc1cnc(C2CCN(C(=O)NC(C)C)C2)n1C(C)C (configuration not stated) | .
O=C(NCCc1ccc(Cl)cc1)C1CCc2nnc(C3CCN(C(=O)C4CC4)CC3)n21 (configuration not stated) | .
COc1ccc(Cl)cc1C(=O)N1C[C@@H](CO)[C@H](c2ccccn2)C1 | .
O=C(O)CCC(=O)Nc1sc2c(c1C(=O)Nc1ccccc1)CCCCC2 | .
COc1ccc(CCNc2ncnc3c2c(-c2ccccc2)cn3-c2cccc(Cl)c2)cc1OC | 8.9µM
O=C1CC(c2ccccc2)N(C(=O)CNS(=O)(=O)c2cccnc2)CCCCCCN1 (configuration not stated) | .
COc1cccc(C(=O)N2C(C(=O)NCc3ccccc3F)COC23CCC(C)CC3)c1 (configuration not stated) | .
O=C1CO[C@H]2CN(c3ncccn3)C[C@H]2N1CC1CCCCC1 | .
Cc1ccccc1-c1nc(-c2c(C)noc2C)cc2cc(CO)oc12 | .
CN1C(=O)C(c2ccccc2)CC12CCN(S(C)(=O)=O)CC2 (configuration not stated) | .
COc1ccc(C(=O)Nc2ccc3nc(N4CCCCC4)cc(C)c3c2)c(OC)c1 | .
COC(=O)[C@H](CC1CCCCC1)NC(=O)[C@@H]1CN(C(=O)c2cccnc2)CCN1S(C)(=O)=O | .
Cc1noc(C)c1C(C(=O)O)N(C)Cc1nc(-c2ccccn2)no1 (configuration not stated) | .
COc1ccccc1C(=O)N1CC(Oc2ccc(F)cc2C)C1 | .
CCCn1c(COc2cccc(C)c2)nc2ccccc21 | .
CCN1C(=O)COC[C@@H]1[C@H](O)c1ccc(NC(=O)c2cccnc2)cc1 | .
CCOc1cccc2cc(-c3nnc(Nc4ccc(F)c(Cl)c4)s3)c(=O)oc12 | .
Cc1cc(C[C@@H]2COC[C@@H]2NC(=O)c2cc3cc(F)ccc3n2C)on1 | .
Cc1ccc(NC(=O)/C=C/c2ccccc2Cl)cc1Cl | 2.8µM
COc1ccc(C(=O)N2CCCCC(NC(=O)NCc3ccco3)C2)cc1 (configuration not stated) | .
COCCN1C(=O)CO[C@H]2CN(C(=O)Nc3ccc(F)cc3)C[C@H]21 | .
CC1=C(C(=O)OCc2ccc(C)cc2)C(c2ccccc2C(F)(F)F)CC(=O)N1 (configuration not stated) | 5.62µM
SMILES | Pf Dd2 inh
COc1ccc(CC(=O)N[C@H]2CCOC[C@H]2C2CCOCC2)c(OC)c1 | .
CC1=C[C@@H](CNC(=O)COc2ccccc2)[C@H](C(C)C)C[C@H]1CC(=O)NCCN1CCOCC1 | .
COc1ccc(-c2ccc3ncc(Nc4cccc(F)c4)n3n2)cn1 | .
Cc1noc([C@@H]2CNC[C@H]2CO)n1 | .
O=C(C[C@H]1NC(=O)c2ccccc2NC1=O)NC1CCCCC1 | .
CN(CC1(CO)CC1)c1nccc(CCC(F)(F)F)n1 | .
CN1CC(=O)N(C2CCNCC2)Cc2c(NCCO)ncnc21 | .
CC(C)c1ccc(CN(Cc2ccco2)c2cnc(S(C)(=O)=O)nc2C(=O)Nc2ccc(F)cc2)cc1 | 11.2µM
COCCN1C(=O)CC[C@]2(C(=O)NCc3cccnc3)CCCC[C@@H]12 | .
CCc1cccc(C)c1NC(=O)C1CCN(S(=O)(=O)c2cc(Br)cc3c2N(C(C)=O)CC3)CC1 | .
Cc1nc2n(c1C(=O)Nc1nccs1)CCC(Nc1ccccc1)C2 (configuration not stated) | .
CCNC(=O)NC[C@H]1O[C@H](Cc2cc(CN(C)Cc3ccccc3)on2)CC[C@@H]1O | .
Cc1c(Cl)cccc1NC(=O)c1oc2ccc(S(=O)(=O)N3CCC4(CC3)OCCO4)cc2c1C | 13µM
COc1ccc(-n2cc(CN3CCC(O)CC3)c(-c3cccc(F)c3)n2)cc1 | 12.6µM
CC(=O)N[C@@H]1CN(C(=O)C2(c3ccccc3)CC2)C[C@H]1CO | .
Cn1cnc(S(=O)(=O)N2CCC3(CC2)N(CC2CC2)C(=O)CS3=O)c1 (configuration not stated) | .
COc1ccccc1N1CCN(C(=O)C2CC(=O)N(c3n[nH]c4cccc(F)c34)C2)CC1 (configuration not stated) | 7.08µM
O=C(Nc1cccc(Cl)c1)[C@@H]1C[C@@H](c2ccc(F)cc2)N([S+](=O)([O-])c2ccccc2)C1 | .
CCN(CC)CCCNC(=O)c1ccc2c(c1)N(Cc1c(F)cccc1Cl)C(=O)c1ccccc1S2 | 0.45µM
O[C@H]1CC[C@@H](Cc2cc(-c3ccccc3)on2)O[C@@H]1CNC1CCCCC1 | 4.5µM
COc1ccc(CN2CCC3(CC2)CC(O)CCO3)cc1OC (configuration not stated) | .
COCC1CN(S(=O)(=O)c2cc(F)ccc2OC)CC12CCNCC2 (configuration not stated) | .
COc1ccc(Cn2c(C(=O)O)c(CNCc3ccco3)c3ccc(C)cc32)cc1 | .
